Bioassay records from PubChem BioAssay.
CHOP inhibitor = blocks CHOP induction under ER stress. inhibition, % at 10 µM. 220,000 compounds, 3.8% hits. CHO-K1 CHOP-promoter luciferase, tunicamycin-induced, 15-18 h;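 active means compounds that reduced the stress-induced luciferase reporter signal by more than about 70% of percent inhibition, limit read from the data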;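 further: 0% = tunicamycin plus vehicle and 100% = wells without tunicamycin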
S1P4 ag = activates the human S1P4 receptor; S1P4-expressing cell line, agonist reporter assay; activation, % at 4.98 µM; O95977; 220,000 compounds, 0.35% hits; AID 1509; in the data active means activation above about 11%;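 further: 0% = DMSO vehicle and 100% = reference agonist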
Target sequence (O95977 whole entry, looked up): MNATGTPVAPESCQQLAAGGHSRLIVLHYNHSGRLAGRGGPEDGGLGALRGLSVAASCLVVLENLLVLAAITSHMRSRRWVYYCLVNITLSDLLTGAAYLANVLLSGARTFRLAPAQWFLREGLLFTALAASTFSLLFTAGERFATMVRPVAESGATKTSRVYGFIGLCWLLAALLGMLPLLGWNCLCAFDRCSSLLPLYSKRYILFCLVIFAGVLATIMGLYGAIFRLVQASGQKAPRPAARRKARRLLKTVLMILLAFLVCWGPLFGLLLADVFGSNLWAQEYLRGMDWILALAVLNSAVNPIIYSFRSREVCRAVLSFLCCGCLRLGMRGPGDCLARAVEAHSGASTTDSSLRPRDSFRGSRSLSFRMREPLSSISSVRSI
Hsp70 activator = switches on Hsp70 transcription | 200,000 compounds, 0.04% hits | activation, % at 10 µM | HeLa Hsp70 promoter luciferase reporter, luminescence; scaled: vehicle 0, proteasome-inhibitor control 100%;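 active means activation above the mean across all tested compounds plus 3 SD, cutoff set per campaign, cut at about 5.5% in these data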;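 further: 100% = MG132 at 30 µM as the positive control and 0% = DMSO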
S1P4 antagonist = blocks the human S1P4 receptor. S1P4-expressing cells, antagonist mode, reporter read-out. inhibition, % at 4.98 µM. 220,000 compounds, 0.26% hits; in the data active means inhibition above about 29%;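 further: 0% = wells stimulated with agonist and 100% = vehicle wells without agonist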
* hit, by the source's call; / = no result given. Compounds with a hit are over-represented: about 4.2% of the library has one in this group of screens.

SMILES | CHOP inhibitor | S1P4 ag | Hsp70 activator | S1P4 antagonist
CCOc1ccc(C2C(C(=O)/C=C/c3ccco3)=C(O)C(=O)N2CCN2CCOCC2)cc1OC (stereo unspecified) | 7 | 1 | 0 | 6
O=C(Nc1ncc(Cc2cccc(Cl)c2)s1)c1ccc([N+](=O)[O-])cc1 | 76* | -1 | 0 | -5
CCOc1ccccc1OCC(O)CNC (stereo unspecified) | 72* | -2 | -1 | -18
Cc1cc(C)n2nc(C(=O)Nc3c(C)nn(Cc4ccc(F)cc4)c3C)cc2n1 | 13 | 0 | 1 | -15
Cc1nn(C)c(C)c1/C=C(/C(=O)C(C)(C)C)n1cncn1 | -9 | 1 | / | 11
Nc1nc(Nc2cccc(F)c2)nc(NCc2ccco2)c1[N+](=O)[O-] | 84* | -1 | / | 6
CC(C)CC(NC(=O)C(NC(=O)C(Cc1ccc(OCc2ccccc2)cc1)NC(=O)OC(C)(C)C)C(C)C)C(N)=O (stereo unspecified) | 95* | 0 | 0 | -6
CCOc1ccc(-c2cc(C(=O)N3CCN(c4ccccn4)CC3)c3ccccc3n2)cc1 | / | -2 | 0 | -3
CC(C)CC(=O)Nc1nnc(-c2ccco2)s1 | 84* | 2 | 0 | -10
C/C(=N/Nc1ccc([N+](=O)[O-])cc1)c1ccc(C)cc1C | 94* | 3 | 0 | 0
Cn1ncc(N=Cc2c(O)ccc3ccccc23)c1C(=O)Nc1cccc(Cl)c1 | 76* | 0 | 0 | -9
O=C1c2ccccc2C(=O)C1c1ccnc2ccccc12 | 83* | -2 | 1 | -5
Cc1ccc(N2C(=O)C3NN=C(C(=O)OCc4ccccc4)C3C2=O)cc1 (stereo unspecified) | 21 | 1 | 0 | -32
CCOC(=O)C1=C(N)N2C(=O)C(C)SC2=C(C(=O)OC)C1c1ccccc1OC (stereo unspecified) | 82* | -1 | 0 | -6
Cc1ccc(C(C)C)c(OCCCN(C)Cc2ccccc2)c1 | 75* | -1 | 0 | 16
O=c1cc(N2CCCCC2)c(-c2ccccc2)nn1Cc1ccccc1 | 85* | -1 | 0 | 16
Cc1ccc(Sc2c(C)nn(C(=O)c3cccc(S(=O)(=O)N4CCOCC4)c3)c2C)cc1 | 15 | 0 | 0 | 2
O=C(CN1C(=O)c2ccccc2C1=O)c1ccccc1 | 5 | 1 | 0 | -1
CCOC(=O)/C(C#N)=C/c1c(OCC)n(CC)c2ccccc12 | 26 | 0 | 0 | -15
Cc1ccc(N(C(C)C(=O)Nc2ccc3c(c2)OCO3)S(C)(=O)=O)cc1 (stereo unspecified) | 26 | 10 | 0 | -24
O=C1Nc2ccccc2OC1CC(=O)N1CCN(c2cccc(C(F)(F)F)c2)CC1 (stereo unspecified) | 86* | 2 | 0 | 0
Cc1cc(C(=O)OCC(=O)c2cccc([N+](=O)[O-])c2)c2cccc(C)c2n1 | 10 | 2 | 0 | -10
CN(Cc1ccc(-n2cccn2)cc1)C(=O)c1cnn2c1NC(c1ccco1)CC2C(F)(F)F (stereo unspecified) | 76* | 0 | -1 | -25
COc1ccc(NC(=O)Cc2c(Sc3ccccc3)c3ccccc3n2C)cc1 | 23 | 0 | 0 | -8
Cc1cccc(C)c1OCC(O)CN1CCN(c2ccccn2)CC1 (stereo unspecified) | 17 | 0 | 0 | -18
SMILES | CHOP inhibitor | S1P4 ag | Hsp70 activator | S1P4 antagonist
Brc1ccc(C2=Nn3c(nnc3-c3n[nH]c4c3CCC4)SC2)cc1 | / | 2 | 0 | -19
CCC(=O)Nc1cccc(NC(=S)NC(=O)c2cc3ccccc3o2)c1 | 94* | 0 | 0 | -11
CCN(CC)C(=O)CSc1nc2sc(C)c(C)c2c(=O)[nH]1 | 29 | -2 | -1 | 0
O=[N+]([O-])c1ccccc1CNC(Cc1ccccc1)c1ccccc1 (stereo unspecified) | 80* | 3 | 0 | -24
CCC(=O)Nc1nc2ccc([N+](=O)[O-])cc2s1 | 9 | 0 | / | -5
O=C(NCCCn1ccnc1)c1cc(-c2ccc(Br)cc2)on1 | -10 | -1 | 0 | 1
CC(=O)O/N=C(/c1nonc1N)N1CCN(c2ccc([N+](=O)[O-])cc2Cl)CC1 | 39 | 0 | 0 | -22
CCCCC1CCC(C(=O)NCc2ccc3c(c2)OCO3)CC1 (stereo unspecified) | 83* | -3 | 0 | 1
COc1ccc(C(=O)N2CCCC2)cc1S(=O)(=O)N1CCOCC1 | -24 | 1 | 0 | -7
COc1ccc(C(=O)c2ccc(Br)cc2)cc1 | 76* | 0 | 0 | -10
O=S(=O)(c1ccc(-c2csc(Nc3ccc(F)cc3)n2)cc1)N1CCCC1 | 90* | -1 | 0 | 2
CC(C)(C)c1nn(-c2ccccc2)c2[nH]c(=O)c(CNCc3ccc4c(c3)OCO4)cc12 | 94* | 2 | 0 | -9
COc1ccc(C(=O)NCC(C)(C)SCc2c(C)cc(C)cc2C)cc1 | 73* | -1 | 0 | -8
